Data published in PubChem BioAssay (NCI).
Compounds without any hit were thinned out: in the full panel of roughly 83,000, 20% have a hit.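 Assay: single dose, 48 h. Readout: percent growth (0 = no net growth; negative = cell death). Active: <10.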 Unmarked numbers belong to inactive results. The source made the active and inactive calls.

These molecules were tested on HL-60(TB) leukemia (assay: NCI-60 one-dose screen, 48 h (100 = growth as untreated, 0 = no growth, -100 = all killed)). Conditions: 10 µM unless noted.

SMILES | growth
Cc1cccc2c(=O)c3c(sc12)c(NCCN)nc1ccccc13 | -62.7% (active)
O=C(c1ccccc1)C(Br)C(Br)c1cccc([N+](=O)[O-])c1 (stereo not given) | -2.38% (active)
N#Cc1c(NC(=O)c2ccc(Br)cc2)sc2c1CCCC2 | 14.1%
CS(=O)(=O)c1ccc(Cl)c([N+](=O)[O-])c1 | 14%
Fc1cc2[nH]ncc2c2c3c(c(-c4cn[nH]c4C(F)(F)F)nc12)CCCC3 | -9.67% (active)
CCOC(=O)/C=C1\SC(=Nc2ccc(C#N)cc2)N(CCN2C(=O)/C(=C/C(=O)OCC)SC2=Nc2ccc(C#N)cc2)C1=O | 55.5%
CCCCCCCCCCCCCC(=S)NCCCC[C@H](NC(=O)OCc1ccccc1)C(=O)Nc1ccccc1 | 8.79% (active)
COc1ccc(/C(=N\O)c2cc(C)c(OC)c(C)c2)cc1O | -18.3% (active)
CC1(C)C(=NO)C(C)(C)C1=NO | 113%
CCn1c2ccc(O)cc2c2c(C)c3c[n+](C)ccc3c(C)c21 | 95.5%
O=C(Cc1ccccc1Nc1c(Cl)cccc1Cl)NN1C(=O)/C(=C/c2ccc(Br)cc2)SC1=S | 101%
COc1ccc(OC)c([N+](=O)[O-])c1C(=O)CNC(C)=O | 104%
CN(C)CCCN1c2ccccc2CCc2ccc(Cl)cc21 | 80.2%
CCCCNC(=O)Oc1ccc(/C(=C(\C)c2ccccc2)c2ccc(OCCN(CC)CC)cc2)cc1 | 21.3%
COc1ccc(-c2cc(-c3ccc(Cl)cc3)c(C#N)c(=O)n2CCCCC(=O)NO)cc1 | 92.7%
CC(C)CC1C(=O)N2CCC[C@H]2C2(O)O[C@](NC(=O)C3C=C4c5cccc6[nH]c(Br)c(c56)C[C@H]4N(C)C3)(C(C)C)C(=O)N12 (stereo not given in full) | 1.92% (active)
N#Cc1ccc(OC(=O)Nc2c(Cl)cc(Cl)cc2Cl)cc1 | 102%
Cc1cccc(NC(=O)c2sc3nc4c(cc3c2N)CCCC4)c1C | 9.11% (active)
O=C(O)c1cccc([N+](=O)[O-])c1 | 107%
COc1cc(/C(C)=C(\c2ccc(Cl)cc2)c2ccc(OCCN3CCCC3)cc2)ccc1F | 38.4%

SMILES | growth
O=C1/C(=C\c2ccccn2)c2ccccc2N1c1c(Cl)cccc1Cl | 1.39% (active)
Nc1c(C(=O)Nc2cccc3ccccc23)sc2nc3c(cc12)CCCCC3 | -25.9% (active)
CC[C@@H](C(=O)[C@@H](C)[C@@H](O)[C@H](C)[C@@H]1O[C@@H]([C@@H](CC)C(=O)O)CC[C@@H]1C)[C@H]1OC2(C=C[C@@H](O)[C@]3(CC[C@@](C)([C@H]4CC[C@](O)(CC)[C@H](C)O4)O3)O2)[C@H](C)C[C@@H]1C (stereo not given in full) | -45.6% (active)
CC1CCc2c(C(=O)Nc3ncc(Cc4cccc([N+](=O)[O-])c4)s3)csc2C1 (stereo not given) | -26.3% (active)
CC(=O)ON=C1C=CC(=C(C#N)c2ccccc2)C=C1 | -10.5% (active)
O=C(N=Nc1c(O)[nH]c2ccc(Br)cc12)c1cc(-c2ccccc2)on1 | 84.9%
FC(F)(F)c1cccc(Oc2ccc(Nc3ncnc4ccc(OCCCN5CCOCC5)cc34)cc2Cl)c1 | 32.8%
Nc1c(C(=O)Nc2ccccc2)sc2nc3c(cc12)CCCC3 | 15.5%
NC1=NC(c2ccc(Cl)cc2)C2=C(N1)/C(=C/c1ccc(Cl)cc1)CCC2 (stereo not given) | 64.8%
Cn1cc(-c2noc(-c3cn(C)c4ncc(Br)cc34)n2)c2cc(Cl)ccc21 | 102%
CN1CCN(CC(=O)Nc2ccc(-c3nc4ccccc4s3)cc2)CC1 | 96.4%
CCCCCCCCCCCCCCCCCCOc1ccc(CC(=O)OCC[N+](C)(C)C)cc1 | 2.32% (active)
Cc1nc2cc(Nc3nc(Nc4ccc(F)cc4)nc(N4CCCC4)n3)ccc2n1Cc1ccccc1 | -41.5% (active)
CS(=O)(=O)Nc1ccc(Nc2c3ccccc3nc3cc(N)ccc23)cc1 | 5.48% (active)
CS(=O)(=O)c1nccc(-c2c(-c3cccc(OCCN4CCOCC4)c3)nc3sccn23)n1 | 66.4%
Nc1nc(-c2cc3c(cc2Cl)NC(=O)/C3=C/c2ccc(Cl)cc2)cs1 | -11.7% (active)
Cc1c(Cn2c(C)nc3c(C(=O)O)cc(N4CCOCC4)cc32)cccc1C(F)(F)F | 78.6%
COc1ccc(CC(C)=C(c2ccc(OCCN(C)C)cc2)c2ccc(OCCN(C)C)cc2)cc1 | 41.3%
Cc1c2cnccc2c(C)c2c1c1cc(C3OCCCO3)ccc1n2C | -4.04% (active)
Cc1ccc2[nH]c(=O)cc(-n3nncc3COc3ccc(C=O)cc3)c2c1 | 107%
